Common to all, as to assay: DAPPL (digital affinity profiling via proximity ligation, sequencing); 10 mM Tris-HCl pH 7.5, 50 mM NaCl, 1 mM DTT, 4% glycerol, room temperature, 30 min; GST-TFs on glutathione beads, 16-mer random dsDNA library, 0.1% formaldehyde crosslink after washing; high values mean tight binding
One assay addresses T1, FEV (Homo sapiens, UniProt Q99581 1-238).
T1 sequence: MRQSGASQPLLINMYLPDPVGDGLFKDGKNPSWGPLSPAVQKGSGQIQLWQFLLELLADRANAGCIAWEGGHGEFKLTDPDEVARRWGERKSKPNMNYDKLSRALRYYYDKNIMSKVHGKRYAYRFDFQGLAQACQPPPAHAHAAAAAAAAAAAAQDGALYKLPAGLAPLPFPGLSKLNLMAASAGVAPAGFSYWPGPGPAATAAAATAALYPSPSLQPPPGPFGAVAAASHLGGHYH
The settings on record: protein: recombinant; tags: N-terminal GST; dsDNA, one strand shown. An outline of the steps:
(§1)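 Each value of binding signal is a hexamer's read frequency for a factor divided by the same hexamer's frequency in the tag-only sample. Barcoded, bead-captured GST fusions of human transcription factors made in yeast were pooled with that sample and incubated with 200 nmole of a random double-stranded 16-mer DNA library in Tris/NaCl/DTT/glycerol buffer at room temperature for 30 min. Washing, 0.1% formaldehyde crosslinking, proximity ligation, PCR and Illumina NextSeq500 sequencing followed.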

In the next assay the target is ETV5 (Homo sapiens, UniProt P41161 1-510). The settings on record: protein: recombinant; tags: N-terminal GST; dsDNA, one strand shown. An outline of the steps:
as §1

The target in a further assay is HSF1 (Homo sapiens, UniProt Q00613 1-529). Conditions: protein: recombinant; tags: N-terminal GST; chain copies: 3; dsDNA, one strand shown. An outline of the steps:
as §1

In the next assay the target is T2, SPIC (Homo sapiens, UniProt Q8N5J4 1-248).
T2 sequence: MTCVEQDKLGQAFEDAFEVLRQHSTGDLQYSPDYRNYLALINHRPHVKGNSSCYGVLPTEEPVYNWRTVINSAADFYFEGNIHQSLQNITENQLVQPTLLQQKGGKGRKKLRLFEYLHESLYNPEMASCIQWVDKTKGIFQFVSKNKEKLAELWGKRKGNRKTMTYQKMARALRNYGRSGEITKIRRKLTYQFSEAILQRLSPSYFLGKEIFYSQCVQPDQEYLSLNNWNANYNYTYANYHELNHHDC
Conditions: protein: recombinant; tags: N-terminal GST; dsDNA, one strand shown. An outline of the steps:
as §1

The target of a further assay is ELF4 (Homo sapiens, UniProt Q99607 1-663). The settings on record: protein: recombinant; tags: N-terminal GST; dsDNA, one strand shown. An outline of the steps: as §1
Sequence of ELF4 (Q99607 whole entry): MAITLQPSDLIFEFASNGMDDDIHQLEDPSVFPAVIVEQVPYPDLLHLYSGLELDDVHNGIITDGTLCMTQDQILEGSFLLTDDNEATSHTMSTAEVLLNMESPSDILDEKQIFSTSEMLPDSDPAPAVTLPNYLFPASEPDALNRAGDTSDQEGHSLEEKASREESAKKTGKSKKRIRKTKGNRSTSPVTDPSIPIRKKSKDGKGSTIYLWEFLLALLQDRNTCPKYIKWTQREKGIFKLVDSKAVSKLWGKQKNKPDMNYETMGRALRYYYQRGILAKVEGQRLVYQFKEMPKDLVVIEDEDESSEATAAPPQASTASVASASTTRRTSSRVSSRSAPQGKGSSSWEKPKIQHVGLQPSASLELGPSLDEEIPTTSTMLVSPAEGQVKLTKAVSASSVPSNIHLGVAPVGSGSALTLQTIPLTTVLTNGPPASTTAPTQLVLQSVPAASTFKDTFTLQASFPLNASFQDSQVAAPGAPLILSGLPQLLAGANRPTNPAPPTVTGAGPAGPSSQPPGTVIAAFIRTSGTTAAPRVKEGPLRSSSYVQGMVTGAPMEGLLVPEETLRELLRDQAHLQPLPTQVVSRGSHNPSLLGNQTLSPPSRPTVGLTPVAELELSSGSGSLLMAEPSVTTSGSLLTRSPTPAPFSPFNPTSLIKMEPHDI
The target in another assay is T3, ELK4 (Homo sapiens, UniProt P28324-2 1-405).
T3 sequence: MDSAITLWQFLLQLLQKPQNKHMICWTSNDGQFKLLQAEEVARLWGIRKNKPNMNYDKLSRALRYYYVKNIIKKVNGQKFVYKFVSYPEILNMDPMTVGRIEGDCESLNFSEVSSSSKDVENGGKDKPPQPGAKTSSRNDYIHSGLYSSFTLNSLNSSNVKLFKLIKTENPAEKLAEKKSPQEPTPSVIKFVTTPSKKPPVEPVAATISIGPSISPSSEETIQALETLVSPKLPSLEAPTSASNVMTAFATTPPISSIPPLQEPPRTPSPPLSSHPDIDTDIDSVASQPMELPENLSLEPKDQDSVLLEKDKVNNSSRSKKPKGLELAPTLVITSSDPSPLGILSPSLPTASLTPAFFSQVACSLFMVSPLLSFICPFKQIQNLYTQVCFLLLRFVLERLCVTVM
Conditions: protein: recombinant; tags: N-terminal GST; dsDNA, one strand shown. An outline of the steps:
as §1

For another assay, the target named is T4, ETV2 (Homo sapiens, UniProt O00321 1-342).
T4 sequence: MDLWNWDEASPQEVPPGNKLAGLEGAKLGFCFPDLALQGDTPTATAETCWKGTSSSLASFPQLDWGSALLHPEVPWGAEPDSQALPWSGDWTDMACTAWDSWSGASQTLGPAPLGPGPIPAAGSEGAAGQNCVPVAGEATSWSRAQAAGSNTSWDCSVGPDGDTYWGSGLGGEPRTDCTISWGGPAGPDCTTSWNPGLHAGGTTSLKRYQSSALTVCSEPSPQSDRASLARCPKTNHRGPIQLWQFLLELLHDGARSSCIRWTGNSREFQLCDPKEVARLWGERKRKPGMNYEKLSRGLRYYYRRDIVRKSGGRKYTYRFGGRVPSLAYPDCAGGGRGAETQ
Conditions: protein: recombinant; tags: N-terminal GST; dsDNA, one strand shown. An outline of the steps: as §1

In another assay the target is T5, ELF3 (Homo sapiens, UniProt P78545 1-371).
T5 sequence: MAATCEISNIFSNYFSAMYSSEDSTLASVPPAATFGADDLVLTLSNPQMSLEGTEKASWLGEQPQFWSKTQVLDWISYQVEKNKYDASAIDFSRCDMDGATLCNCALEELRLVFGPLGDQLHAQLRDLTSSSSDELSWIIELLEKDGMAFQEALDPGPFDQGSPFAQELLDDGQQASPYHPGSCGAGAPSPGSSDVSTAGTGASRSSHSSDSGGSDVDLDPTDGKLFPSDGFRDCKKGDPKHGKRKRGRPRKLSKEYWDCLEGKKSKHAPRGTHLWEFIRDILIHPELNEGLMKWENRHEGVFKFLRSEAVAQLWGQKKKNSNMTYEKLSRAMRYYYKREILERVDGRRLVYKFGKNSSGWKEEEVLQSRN
Conditions: protein: recombinant; tags: N-terminal GST; dsDNA, one strand shown. An outline of the steps: as §1

A further assay has as its target CRX (Homo sapiens, UniProt O43186 1-299). Conditions: protein: recombinant; tags: N-terminal GST; dsDNA, one strand shown. An outline of the steps: as §1
In a further assay the target is ETV1 (Homo sapiens, UniProt P50549 1-477). Conditions: protein: recombinant; tags: N-terminal GST; dsDNA, one strand shown. An outline of the steps:
as §1

A further assay deals with T6, ERF (Homo sapiens, UniProt P50548 1-548).
T6 sequence: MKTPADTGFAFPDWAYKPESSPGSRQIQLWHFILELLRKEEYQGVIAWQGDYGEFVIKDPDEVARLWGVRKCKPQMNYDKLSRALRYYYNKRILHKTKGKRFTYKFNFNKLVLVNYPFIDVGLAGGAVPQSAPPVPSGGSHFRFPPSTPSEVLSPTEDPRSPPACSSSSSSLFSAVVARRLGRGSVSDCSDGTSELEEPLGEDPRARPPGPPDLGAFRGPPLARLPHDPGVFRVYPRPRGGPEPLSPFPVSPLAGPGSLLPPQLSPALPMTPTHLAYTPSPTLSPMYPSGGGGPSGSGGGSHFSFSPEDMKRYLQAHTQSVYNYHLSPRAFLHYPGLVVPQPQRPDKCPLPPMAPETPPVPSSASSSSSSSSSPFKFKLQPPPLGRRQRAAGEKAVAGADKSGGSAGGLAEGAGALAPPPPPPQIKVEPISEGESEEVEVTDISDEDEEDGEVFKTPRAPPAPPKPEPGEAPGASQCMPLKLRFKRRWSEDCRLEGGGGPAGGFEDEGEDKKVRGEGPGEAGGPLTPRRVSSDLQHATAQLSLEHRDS
Conditions: protein: recombinant; tags: N-terminal GST; dsDNA, one strand shown. An outline of the steps:
as §1

In a further assay the target is T7, ETV3L (Homo sapiens, UniProt Q6ZN32 1-361).
T7 sequence: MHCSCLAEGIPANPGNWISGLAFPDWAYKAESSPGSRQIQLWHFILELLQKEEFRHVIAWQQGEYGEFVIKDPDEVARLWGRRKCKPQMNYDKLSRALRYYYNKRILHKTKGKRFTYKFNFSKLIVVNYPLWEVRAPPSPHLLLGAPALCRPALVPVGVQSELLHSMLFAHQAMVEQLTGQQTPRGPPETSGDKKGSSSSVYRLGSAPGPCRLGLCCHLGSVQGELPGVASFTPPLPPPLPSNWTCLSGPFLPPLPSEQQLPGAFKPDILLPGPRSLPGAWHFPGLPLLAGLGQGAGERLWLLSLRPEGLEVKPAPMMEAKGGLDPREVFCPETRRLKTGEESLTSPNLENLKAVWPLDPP
Conditions: protein: recombinant; tags: N-terminal GST; dsDNA, one strand shown. An outline of the steps:
as §1

For the next assay, the target named is T8, ETS2 (Homo sapiens, UniProt P15036 1-469).
T8 sequence: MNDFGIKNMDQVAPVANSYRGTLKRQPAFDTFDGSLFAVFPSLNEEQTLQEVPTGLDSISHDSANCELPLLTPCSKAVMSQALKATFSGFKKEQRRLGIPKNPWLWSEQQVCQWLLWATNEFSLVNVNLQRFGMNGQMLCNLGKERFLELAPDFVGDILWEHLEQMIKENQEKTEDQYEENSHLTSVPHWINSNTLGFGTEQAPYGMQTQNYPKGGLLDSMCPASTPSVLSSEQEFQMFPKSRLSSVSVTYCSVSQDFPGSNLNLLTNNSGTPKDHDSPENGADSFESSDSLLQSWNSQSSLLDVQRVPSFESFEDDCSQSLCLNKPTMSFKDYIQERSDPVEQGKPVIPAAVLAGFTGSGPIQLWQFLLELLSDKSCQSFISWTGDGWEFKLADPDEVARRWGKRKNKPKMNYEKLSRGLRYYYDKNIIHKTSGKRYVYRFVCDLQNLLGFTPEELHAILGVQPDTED
The settings on record: protein: recombinant; tags: N-terminal GST; dsDNA, one strand shown. An outline of the steps:
as §1

The next assay has as its target T9, SPDEF (Homo sapiens, UniProt O95238 1-335).
T9 sequence: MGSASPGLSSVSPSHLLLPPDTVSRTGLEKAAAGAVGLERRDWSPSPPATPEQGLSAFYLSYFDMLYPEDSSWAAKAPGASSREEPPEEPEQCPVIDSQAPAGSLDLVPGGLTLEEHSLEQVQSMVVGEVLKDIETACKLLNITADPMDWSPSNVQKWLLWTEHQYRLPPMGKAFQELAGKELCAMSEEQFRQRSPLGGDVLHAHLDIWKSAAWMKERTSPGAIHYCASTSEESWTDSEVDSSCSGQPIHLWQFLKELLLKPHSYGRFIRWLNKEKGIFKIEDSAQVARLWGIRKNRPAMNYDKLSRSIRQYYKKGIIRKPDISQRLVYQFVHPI
Conditions: protein: recombinant; tags: N-terminal GST; dsDNA, one strand shown. An outline of the steps:
as §1

A further assay has as its target T10, ETV7 (Homo sapiens, UniProt Q9Y603 1-341).
T10 sequence: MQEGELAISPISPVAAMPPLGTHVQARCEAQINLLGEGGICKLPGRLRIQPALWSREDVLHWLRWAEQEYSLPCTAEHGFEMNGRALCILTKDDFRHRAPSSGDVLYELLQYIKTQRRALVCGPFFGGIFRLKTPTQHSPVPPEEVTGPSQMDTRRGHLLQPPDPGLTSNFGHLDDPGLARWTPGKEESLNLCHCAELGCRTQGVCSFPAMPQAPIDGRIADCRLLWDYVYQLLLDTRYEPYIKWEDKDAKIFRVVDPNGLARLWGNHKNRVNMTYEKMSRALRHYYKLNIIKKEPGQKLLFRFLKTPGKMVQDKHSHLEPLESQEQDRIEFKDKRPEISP
The settings on record: protein: recombinant; tags: N-terminal GST; dsDNA, one strand shown. An outline of the steps: as §1

The target in a further assay is T11, ELF5 (Homo sapiens, UniProt Q9UKW6-2 1-255).
T11 sequence: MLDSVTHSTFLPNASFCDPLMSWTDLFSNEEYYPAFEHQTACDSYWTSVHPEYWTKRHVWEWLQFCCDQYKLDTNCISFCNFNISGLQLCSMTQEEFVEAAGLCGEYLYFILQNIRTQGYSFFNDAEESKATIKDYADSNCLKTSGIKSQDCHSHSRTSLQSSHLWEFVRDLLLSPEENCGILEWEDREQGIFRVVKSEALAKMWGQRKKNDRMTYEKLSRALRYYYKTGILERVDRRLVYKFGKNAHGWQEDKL
The settings on record: protein: recombinant; tags: N-terminal GST; dsDNA, one strand shown. An outline of the steps: as §1

In a further assay the target is T12, ETV3 (Homo sapiens, UniProt P41162-2 1-143).
T12 sequence: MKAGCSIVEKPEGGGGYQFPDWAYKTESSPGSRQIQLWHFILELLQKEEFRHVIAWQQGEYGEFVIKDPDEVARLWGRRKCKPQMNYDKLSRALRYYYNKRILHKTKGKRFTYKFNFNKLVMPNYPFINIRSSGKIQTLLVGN
Conditions: protein: recombinant; tags: N-terminal GST; dsDNA, one strand shown. An outline of the steps: as §1

The next assay addresses ETV6 (Homo sapiens, UniProt P41212 1-452). Conditions: protein: recombinant; tags: N-terminal GST; dsDNA, one strand shown. An outline of the steps: as §1

The values that follow come from paper PMC7862700, “An all-to-all approach to the identification of sequence-specific readers for epigenetic DNA modifications on cytosine”.

Sequence of ETV5 (P41161 whole entry): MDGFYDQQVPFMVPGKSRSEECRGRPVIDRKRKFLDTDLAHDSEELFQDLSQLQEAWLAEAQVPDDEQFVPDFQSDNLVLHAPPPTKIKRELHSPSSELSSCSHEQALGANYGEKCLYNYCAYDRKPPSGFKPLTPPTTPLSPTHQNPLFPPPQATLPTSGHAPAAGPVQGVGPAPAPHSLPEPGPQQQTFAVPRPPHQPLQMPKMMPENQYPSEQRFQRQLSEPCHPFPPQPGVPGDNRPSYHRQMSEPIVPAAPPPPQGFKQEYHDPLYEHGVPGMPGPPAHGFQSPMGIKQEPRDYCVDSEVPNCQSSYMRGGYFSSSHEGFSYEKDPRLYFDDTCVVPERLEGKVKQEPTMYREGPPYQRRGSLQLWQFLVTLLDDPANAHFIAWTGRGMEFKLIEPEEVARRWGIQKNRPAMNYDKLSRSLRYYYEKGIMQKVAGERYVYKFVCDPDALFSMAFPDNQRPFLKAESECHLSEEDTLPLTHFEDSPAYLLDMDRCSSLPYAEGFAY
Sequence of ETV1 (P50549 whole entry): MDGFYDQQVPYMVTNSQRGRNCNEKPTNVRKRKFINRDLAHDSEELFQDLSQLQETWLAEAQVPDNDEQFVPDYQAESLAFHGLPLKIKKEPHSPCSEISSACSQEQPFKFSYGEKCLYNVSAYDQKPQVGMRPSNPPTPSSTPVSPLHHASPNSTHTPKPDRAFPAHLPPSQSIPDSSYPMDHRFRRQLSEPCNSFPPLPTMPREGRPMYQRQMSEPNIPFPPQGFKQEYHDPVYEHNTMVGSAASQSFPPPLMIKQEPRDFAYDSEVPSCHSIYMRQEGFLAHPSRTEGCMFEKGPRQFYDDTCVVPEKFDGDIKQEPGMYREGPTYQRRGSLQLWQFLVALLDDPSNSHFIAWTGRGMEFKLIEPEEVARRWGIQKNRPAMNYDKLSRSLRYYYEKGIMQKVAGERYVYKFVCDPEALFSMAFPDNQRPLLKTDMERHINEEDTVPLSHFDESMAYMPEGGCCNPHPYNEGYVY
Sequence of ETV6 (P41212 whole entry): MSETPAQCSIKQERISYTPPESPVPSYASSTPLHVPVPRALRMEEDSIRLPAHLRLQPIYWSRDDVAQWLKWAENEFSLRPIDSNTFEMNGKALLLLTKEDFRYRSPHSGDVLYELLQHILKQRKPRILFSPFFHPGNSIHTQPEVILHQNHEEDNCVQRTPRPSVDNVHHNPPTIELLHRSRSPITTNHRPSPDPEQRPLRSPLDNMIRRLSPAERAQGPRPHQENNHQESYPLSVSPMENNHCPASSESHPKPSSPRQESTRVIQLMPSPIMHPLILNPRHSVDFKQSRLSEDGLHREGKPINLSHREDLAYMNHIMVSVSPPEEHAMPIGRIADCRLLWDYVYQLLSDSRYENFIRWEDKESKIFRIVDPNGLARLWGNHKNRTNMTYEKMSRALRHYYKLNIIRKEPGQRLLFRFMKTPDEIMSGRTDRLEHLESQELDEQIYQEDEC
Sequence of CRX (O43186 whole entry): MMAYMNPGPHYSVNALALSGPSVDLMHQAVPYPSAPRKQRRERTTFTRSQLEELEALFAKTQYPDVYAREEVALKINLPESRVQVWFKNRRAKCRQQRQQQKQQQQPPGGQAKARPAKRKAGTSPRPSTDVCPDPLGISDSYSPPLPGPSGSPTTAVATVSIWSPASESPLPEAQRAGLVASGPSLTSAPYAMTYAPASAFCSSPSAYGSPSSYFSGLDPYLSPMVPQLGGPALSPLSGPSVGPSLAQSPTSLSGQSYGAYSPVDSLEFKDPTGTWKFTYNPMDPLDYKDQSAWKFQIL
Sequence of HSF1 (Q00613 whole entry): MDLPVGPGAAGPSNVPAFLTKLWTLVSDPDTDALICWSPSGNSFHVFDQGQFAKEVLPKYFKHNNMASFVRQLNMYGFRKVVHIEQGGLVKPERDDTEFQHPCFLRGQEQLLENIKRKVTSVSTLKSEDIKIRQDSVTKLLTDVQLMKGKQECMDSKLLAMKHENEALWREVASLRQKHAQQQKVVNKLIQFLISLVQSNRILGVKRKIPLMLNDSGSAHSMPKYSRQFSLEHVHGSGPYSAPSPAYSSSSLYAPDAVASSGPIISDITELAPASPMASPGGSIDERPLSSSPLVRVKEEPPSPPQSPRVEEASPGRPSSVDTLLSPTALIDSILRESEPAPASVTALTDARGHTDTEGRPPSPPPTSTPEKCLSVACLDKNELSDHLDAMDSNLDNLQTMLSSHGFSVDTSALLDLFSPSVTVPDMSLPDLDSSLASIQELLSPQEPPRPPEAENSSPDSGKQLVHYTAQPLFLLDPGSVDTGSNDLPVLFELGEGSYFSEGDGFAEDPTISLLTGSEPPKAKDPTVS

Regarding TCCGCC, the binding signal with FEV is 1.88 fold enrichment (6-mer frequency, TF over GST control); in the assay with ETV5, 1.69 fold enrichment (6-mer frequency, TF over GST control); with HSF1, 1.04 fold enrichment (6-mer frequency, TF over GST control); in the assay with SPIC it was 1.69 fold enrichment (6-mer frequency, TF over GST control); with ELF4, 1.55 fold enrichment (6-mer frequency, TF over GST control); with ELK4 it was 1.45 fold enrichment (6-mer frequency, TF over GST control). The binding signal was 1.48 fold enrichment (6-mer frequency, TF over GST control) in the assay with ETV2; 1.6 fold enrichment (6-mer frequency, TF over GST control) with ELF3; 1.05 fold enrichment (6-mer frequency, TF over GST control) with CRX; 1.59 fold enrichment (6-mer frequency, TF over GST control) with ETV1; 1.48 fold enrichment (6-mer frequency, TF over GST control) in the assay with ERF; 1.59 fold enrichment (6-mer frequency, TF over GST control) with ETV3L. For the same sequence, the binding signal in the assay with ETS2 is 1.54 fold enrichment (6-mer frequency, TF over GST control); with SPDEF, 1.83 fold enrichment (6-mer frequency, TF over GST control); with ETV7, 1.49 fold enrichment (6-mer frequency, TF over GST control); in the assay with ELF5, 2.2 fold enrichment (6-mer frequency, TF over GST control); with ETV3, 1.75 fold enrichment (6-mer frequency, TF over GST control); with ETV6 it was 1.63 fold enrichment (6-mer frequency, TF over GST control).
